A short description of test [1]: NCI Yeast Anticancer Drug Screen. Data for the rad50 strain (AID 155).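 Further: 0% = growth of vehicle-only cultures of the same strain.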 As to conditions: S. cerevisiae rad50 strain growth inhibition; at 50.0 µM; active compounds read high. The procedure, abridged:
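Cells are treated with compound, grown, and their growth is then scored against vehicle-only cultures of the same repair-deficient yeast strain.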

Test [2] in a line: NCI Yeast Anticancer Drug Screen. Data for the mec2-1 strain (AID 157). As to conditions: S. cerevisiae mec2-1 strain, at 50.0 µM, active compounds read high. Put shortly: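 Each compound was tested on mec2-1 yeast, a strain altered in DNA damage repair or cell cycle control. Growth inhibition is reported relative to vehicle.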
Test [3] in a line: NCI Yeast Anticancer Drug Screen. Data for the sgs1 mgt1 strain (AID 161).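 Further: 0% = growth of cultures given vehicle only.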 The following applies: S. cerevisiae sgs1 mgt1 strain, at 50.0 µM, active compounds read high. Put shortly: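 Read-out: growth inhibition vs vehicle controls. Cells: mutant yeast strain deficient in DNA damage repair.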
The nature of test [4]: NCI Yeast Anticancer Drug Screen. Data for the cln2 rad14 strain (AID 165).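 Further: 0% = growth equal to vehicle treated cultures.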 The following applies: S. cerevisiae cln2 rad14 strain, at 50.0 µM, active compounds read high. The procedure, abridged: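 Test compounds were added to cln2 rad14 yeast cultures; inhibition of growth was then determined by comparison with vehicle treatment.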
A short description of test [5]: NCI Yeast Anticancer Drug Screen. Data for the bub3 strain (AID 167). The following applies: S. cerevisiae bub3 mutant strain, at 50.0 µM, active compounds read high. The procedure, abridged:
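Part of a panel of yeast mutants defective in DNA damage repair or cell cycle regulation. Each strain is grown with compound, and inhibition is calculated relative to solvent-treated cultures.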

Test [6] in a line: NCI Yeast Anticancer Drug Screen. Data for the mlh1 rad18 strain (AID 175). The following applies: S. cerevisiae mlh1 rad18 strain growth inhibition; at 50.0 µM; active compounds read high. Put shortly: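 Inhibition values reflect reduced growth of mutant yeast versus vehicle-treated controls following compound exposure; the mutations affect DNA damage repair.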

About 79,000 compounds went through this panel and 15% of them were active in at least one assay; those are over-represented in the sample as a whole. Values without a mark were called inactive. Activity calls are given as the source filed them. No stated cut-off is given here; in the data, active means growth inhibition above about 70%; inactive means the rest.

Take `Oc1ccc(CC2NCCc3cc(O)c(O)cc32)cc1O` (stereo unspecified): the growth inhibition was 17.5% in test [1]; -4.15% in test [2]; 26.3% in test [3]; 24.3% in test [4]; 26.4% in test [5]; 23.1% in test [6].

In the case of `CC1=CC(=Nc2ccc(N(CCCl)CCCl)cc2)C=CC1=O`, the growth inhibition in test [1] was -6.1%; in test [2] it was 33.2%; in test [3], -28.4%; in test [4] it was 14.2%; in test [5], -7.9%; in test [6], 5.35%.

Turning to `NC(CCC(=O)NC(CSc1ccc([N+](=O)[O-])cc1[N+](=O)[O-])C(=O)NCC(=O)O)C(=O)O` (stereo unspecified), the growth inhibition is 0.05% in test [1]; -4.75% in test [2]; 12.2% in test [3]; 8.7% in test [4]; 3.2% in test [5]; -11.1% in test [6].

For `CC[CH2][Sn]([Br])([CH2]CC(=O)OC)[CH2]CC(=O)OC`, the growth inhibition is 16.5% in test [1]; 4.2% in test [2]; 50.1% in test [3]; -19.9% in test [4]; 9.85% in test [5]; 12.1% in test [6].

As to `CSCCC(NC(=O)C(Cc1ccccc1)NC(=O)CNC(=O)CNC(=O)C(N)Cc1ccc(O)cc1)C(=O)O` (stereo unspecified), the growth inhibition in test [1] was 12.4%; in test [2], 2.2%; in test [3], -6.45%; in test [4] it was 26.2%; in test [5] it was 14.4%; in test [6] it was 16.2%.

Take `CN1CCC(O)(c2ccc(Br)cc2)C(C(=O)c2ccc(Br)cc2)C1` (stereo unspecified): the growth inhibition is 96.1% (active) in test [1]; 12.3% in test [2]; 99% (active) in test [3]; -2.65% in test [4]; 0.35% in test [5]; 34.8% in test [6].

As to `CC(CO)([N+](=O)[O-])[N+](=O)[O-]`, the growth inhibition in test [1] was 7.45%; in test [2] it was 4.75%; in test [3], -0.05%; in test [4], -0.1%; in test [5], 4.8%; in test [6], 7.35%.

On to `CC(Cc1cccc2c1Nc1ccccc1S2)N(C)CCO` (stereo unspecified), for which the growth inhibition in test [1] is -60.2%; in test [2], -40.5%; in test [3], -28.6%; in test [4] it was -5.25%; in test [5], -25.4%; in test [6], -30.1%.

As to `COc1ccc(CC(C)=O)cc1OC`, the growth inhibition is -10.9% in test [1]; 6.8% in test [2]; 19% in test [3]; 36% in test [4]; -24.1% in test [5]; -5.9% in test [6].

Consider `CC(C)(C)c1cc2c(=O)o[s+]3oc(=O)c(c1)c23`, for which the growth inhibition is 10.2% in test [1]; -8.75% in test [2]; 6.75% in test [3]; 1.35% in test [4]; 6.15% in test [5]; 14.8% in test [6].

Consider `C[N+](C)(C)CC1CCCC/C1=N\O` (stereo unspecified), for which the growth inhibition was 23.2% in test [1]; 0.3% in test [2]; 9.75% in test [3]; 39% in test [4]; 8.6% in test [5]; 39.3% in test [6].

Regarding `O=C(N/N=C/c1ccc(N(CCCl)CCCl)cc1)c1ccc(N(CCCl)CCCl)cc1`, the growth inhibition in test [1] is 30.6%; in test [2], 4.65%; in test [3] it was 26.6%; in test [4], 37.8%; in test [5], 4.55%; in test [6], 7.9%.

In the case of `CC(N)C(=O)c1ccccc1` (stereo unspecified), the growth inhibition is -2.75% in test [1]; 5.2% in test [2]; 6.9% in test [3]; -38.2% in test [4]; 15.3% in test [5]; 1.25% in test [6].

For the compound `CC(C)CC(C)OC(=O)Cc1ccccc1` (stereo unspecified), the growth inhibition in test [1] was 39%; in test [2], 14.5%; in test [3] it was 31.1%; in test [4], -6.9%; in test [5], 7.8%; in test [6], 31.2%.

For the compound `CC1N2C3(c4ccccc4)OC(c4ccccc4)(c4ccccc43)C12c1ccccc1` (stereo unspecified), the growth inhibition in test [1] is 9.8%; in test [2], 13.2%; in test [3] it was 4.95%; in test [4] it was 31.9%; in test [5] it was 0.8%; in test [6] it was 4.05%.

For the compound `Cc1cc(C)n(/C(N)=N/[N+](=O)[O-])n1`, the growth inhibition is -15.3% in test [1]; -18.9% in test [2]; 3.6% in test [3]; 12.6% in test [4]; 21.6% in test [5]; 15.2% in test [6].

Regarding `CN1CC[CH2][Sn]([Cl])([Cl])[CH2]CC1`, the growth inhibition was -1.25% in test [1]; -5.9% in test [2]; 1.15% in test [3]; 1.3% in test [4]; -17.2% in test [5]; 13% in test [6].

As for `COC1OOC(OC)c2ccccc2-c2ccccc21` (stereo unspecified), the growth inhibition in test [1] is -15.3%; in test [2], -9.7%; in test [3] it was 4.1%; in test [4], -14.1%; in test [5], 15.5%; in test [6], 4.15%.

`Cc1c[nH]cn1.Cc1c[nH]cn1.Cc1c[nH]cn1.Cc1c[nH]cn1.Cc1c[nH]cn1.Cc1c[nH]cn1.N#CS.[Mn+2]`: the growth inhibition is 6.1% in test [1]; 4.3% in test [2]; 4.35% in test [3]; -4.8% in test [4]; 4.1% in test [5]; 5.05% in test [6].

Consider `CCOC(OCC)c1ccc(C(F)(F)F)cc1.[C-]#[O+].[C-]#[O+].[C-]#[O+].[Cr]`, for which the growth inhibition is 14.2% in test [1]; 0.8% in test [2]; 25.8% in test [3]; 4.85% in test [4]; 20.4% in test [5]; 26.2% in test [6].

As for `CCOC(=O)C1C2(C)NC(=O)C1(Cc1ccccc1)c1cc(C)c(C)cc1O2` (stereo unspecified), the growth inhibition in test [1] is -0.75%; in test [2] it was 16.5%; in test [3], -11.8%; in test [4], -6.15%; in test [5] it was -3.3%; in test [6], 3.45%.

Source of the values: PubChem BioAssay (NCI).
